In PubChem BioAssay (NCATS):
Results filed as inconclusive are left out. A number with no mark means an inactive call. Calls of active or inactive are those of the source. Calls follow the shape of the dose curve; as a rule, active = well fitted curve in the direction sought with a large enough effect; inconclusive = small, poorly fitted or top-dose-only effect, or another doubt; inactive = no such curve, though single readings can be large or run the other way.

Experiment: qHTS Assay for Identifying Gametocytocidal Compounds (AID 743244);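 as to max response: actives lower the fluorescent signal which means gametocytes are killed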
Conditions: P. falciparum 3D7 stage III-V gametocytes, alamarBlue, 72 h; max response: active compounds read low
Procedure, shortened: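 Fluorescence at Ex 525/Em 598 nm, recorded 24 h after alamarBlue addition, reports residual metabolic activity of 3D7 gametocytes (stages III–V) following 72 h compound exposure at 37 °C, 5% CO2.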
% is scaled to controls: 0 for no effect and ±100 for the full control effect; potency is read from the fitted curve at half-maximal effect.

| SMILES | max response | Potency |
| --- | --- | --- |
| CCCCCCCCCCCCCCCCOCCOCCOCCOCCOCCOCCOCCOCCOCCOCCOCCOCCOCCOCCOCCOCCOCCOCCOCCOCCO | -3.08% |  |
| CC(=O)OCC1=C(C(=O)O)N2C(=O)[C@@H](NC(=O)Cc3ccccc3)[C@H]2SC1 | 7.9% |  |
| CC(=O)N[C@@H]1C(O[C@H]2O[C@H](C(=O)O)C(O)[C@H](O)[C@H]2O)[C@H](O)[C@@H](CO)O[C@H]1O[C@@H]1C(C(=O)O)O[C@@H](O[C@H]2[C@H](O)[C@@H](CO)OC(O)[C@@H]2NC(C)=O)[C@H](O)[C@H]1O (stereo partly drawn) | -1.86% |  |
| NC(=O)[C@@H]1CCCN1C(=O)[C@H](Cc1cnc[nH]1)NC(=O)[C@@H]1CCC(=O)N1 | 7.17% |  |
| NC[C@@H]1O[C@H](O[C@H]2[C@@H](O)[C@H](O[C@@H]3[C@@H](O)[C@H](N)C[C@H](N)[C@H]3O[C@H]3O[C@H](CO)[C@@H](O)[C@H](O)[C@H]3N)O[C@@H]2CO)[C@H](N)[C@@H](O)[C@@H]1O | 20.3% |  |
| OC[C@H]1O[C@@H](O[C@H]2[C@H](O)[C@@H](O)[C@H](O)O[C@@H]2CO)[C@H](O)[C@@H](O)[C@@H]1O | 2.58% |  |
| O=C(O)CN(CC(=O)O)CC1=CC2C(=CC1=O)Oc1cc(O)c(CN(CC(=O)O)CC(=O)O)cc1C21OC(=O)c2ccccc21 (stereo not drawn) | 5.31% |  |
| CC(=O)Oc1cccc2c1C(=O)c1c(OC(C)=O)cc(C(=O)O)cc1C2=O | -7.57% |  |
| CC(C)(C)c1ccc(CN2CCN(C(c3ccccc3)c3ccc(Cl)cc3)CC2)cc1 (stereo not drawn) | -2.06% |  |
| CC(C)(O/N=C(\C(=O)N[C@@H]1C(=O)N2C(C(=O)[O-])=C(C[n+]3ccccc3)CS[C@H]12)c1csc(N)n1)C(=O)O | 20.4% |  |
| N=C(N)n1cccn1 | 13.6% |  |
| CCOC(=O)[C@H](CS)NCCN[C@@H](CS)C(=O)OCC | 2.46% |  |
| O=C(O)COc1ccccc1/C=N/NC(=O)c1ccncc1 | 1.32% |  |
| FC(F)(F)C(F)(F)C(F)(F)C(F)(F)C(F)(F)C(F)(F)F | 13.2% |  |
| CC/C(=C(/CC)c1ccc(OP(=O)(O)O)cc1)c1ccc(OP(=O)(O)O)cc1 | -1.73% |  |
| CCC(Oc1ccccc1)C(=O)N[C@@H]1C(=O)N2[C@@H]1SC(C)(C)[C@@H]2C(=O)O (stereo partly drawn) | 14.1% |  |
| c1ccc(-n2cnnn2)cc1 | 0.811% |  |

| SMILES | max response | Potency |
| --- | --- | --- |
| CN(C)C=Nc1c(I)cc(I)c(CCC(=O)O)c1I | 14.5% |  |
| Oc1cc(O)cc(O)c1 | 16.3% |  |
| Cc1cccc(Nc2ncccc2C(=O)O)c1C | 39.6% |  |
| CN[C@@H]1[C@@H](O)[C@@H](O[C@@H]2[C@@H](O)[C@H](O[C@H]3O[C@H](CN)[C@@H](O)[C@H](O)[C@H]3O)[C@@H](N)C[C@H]2NC(=O)C(O)CN)OC[C@]1(C)O (stereo partly drawn) | 16.8% |  |
| CCN1\C(=C/C=C/C=C/c2sc3ccccc3[n+]2CC)Sc2ccccc21 |  | 11.2 µM (active) |
| CC1(C)[C@@H]2CC[C@@]1(C)[C@H](OC(=O)CSC#N)C2 | -3.31% |  |
| CC[C@H]1NC(=O)[C@@H](NC(=O)c2ncccc2O)[C@@H](C)OC(=O)[C@H](c2ccccc2)NC(=O)[C@@H]2CC(=O)CCN2C(=O)[C@H](Cc2ccccc2)N(C)C(=O)[C@@H]2CCCN2C1=O | 3.22% |  |
| CC1(C)S[C@@H]2[C@H](NC(=O)C3(N)CCCCC3)C(=O)N2[C@H]1C(=O)O | 7.96% |  |
| O=C1C2CC3CC1CC(O)(C3)C2 | 6.58% |  |
| C[C@H](N)C(=O)N[C@@H](C)P(=O)(O)O | 2.87% |  |
| COC(=O)CC[C@H](N)C(=O)O | -4.69% |  |
| C#C[C@]1(O)CC[C@H]2[C@@H]3CCC4=C(CCC(=O)C4)[C@H]3CC[C@@]21C | 12.4% |  |
| O=C(O)CCC/C=C\C[C@@H]1[C@@H](/C=C/[C@@H](O)COc2cccc(C(F)(F)F)c2)[C@H](O)C[C@@H]1O | 7.42% |  |
| CC(CNC(=O)c1cccnc1)NC(=O)c1cccnc1 (stereo not drawn) | -8.6% |  |
| COc1cc2c(cc1OC)[C@@H](c1ccccc1)CN(C)CC2 | -3.71% |  |
| CCCc1nc(C(C)(C)O)c(C(=O)OCc2oc(=O)oc2C)n1Cc1ccc(-c2ccccc2-c2nn[nH]n2)cc1 | 48.2% |  |
